Data from PubChem BioAssay AID1159580 (chemical genetic matrix, 2015).
Several values for one entry are separate records, joined by “and”; a condition that tells them apart may be missing. Equal values may be shown once. The whole screen tested about 5,500 compounds, of which about 2,000 (36%) were called active. About 18% were inconclusive and are not listed. No stated cut-off is given here; in the data, active means normalized growth mostly below about 0.91 (no sharp cut-off); inconclusive means no clear call, values can overlap the other calls; inactive means mostly above about 0.92. The list shows a part of the results.

Assay: chemical genetic growth profiling, strain panel (AID 1159580);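 further: tested at 20 µM; growth read once vehicle control cultures reached saturation at 30 °C; 1 = growth at the plate median or of vehicle wells; lower values mean less growth of the strain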
Conditions: S. cerevisiae deletion strains, growth OD

Measured: normalized growth

CC(=O)OC1CCC23CC1(C)CCC2C(C)(C)CC3OC(C)=O (stereo unspecified)
inactive: locus YAL021C, strain ccr4, hits give low values 1.04 | locus YAL026C, strain drs2, hits give low values 1.02 | locus YAL030W, strain snc1, hits give low values 0.996 | locus YBL061C, strain skt5, hits give low values 1.01 | locus YBR009C, strain hhf1, hits give low values 1.01 | locus YBR021W, strain FUR4, hits give low values 1.01 | locus YBR023C, strain chs3, hits give low values 0.981 | locus YBR171W, strain sec66, hits give low values 0.999 | locus YBR229C, strain ROT2, hits give low values 0.988 | locus YBR231C, strain swc5, hits give low values 1.02 | locus YBR279W, strain paf1, hits give low values 1.04 | locus YCL011C, strain gbp2, hits give low values 0.995 | locus YCL016C, strain dcc1, hits give low values 0.978 | locus YCL029C, strain bik1, hits give low values 1.01 | locus YCL061C, strain MRC1, hits give low values 1.01 | locus YCL069W, strain vba3, hits give low values 0.991 | locus YCR088W, strain abp1, hits give low values 0.992 | locus YDL005C, strain med2, hits give low values 0.994 | locus YDL035C, strain GPR1, hits give low values 1.01 | locus YDL040C, strain nat1, hits give low values 0.999 | locus YDL074C, strain BRE1, hits give low values 1.01 | locus YDL101C, strain DUN1, hits give low values 1.04 | locus YDL134C, strain PPH21, hits give low values 1.02 | locus YDL185W, strain tfp1, hits give low values 1.03 | locus YDL192W, strain arf1, hits give low values 0.974 | locus YDR001C, strain nth1, hits give low values 0.984 | locus YDR069C, strain doa4, hits give low values 1.01 | locus YDR101C, strain arx1, hits give low values 0.98 | locus YDR137W, strain rgp1, hits give low values 0.882 | locus YDR159W, strain sac3, hits give low values 1.03 | locus YDR162C, strain NBP2, hits give low values 0.95 | locus YDR195W, strain ref2 1.03 | locus YDR297W, strain sur2, hits give low values 1.01 | locus YDR318W, strain mcm21, hits give low values 1 | locus YDR334W, strain swr1, hits give low values 1.01 | locus YDR335W, strain msn5, hits give low values 1 | locus YDR388W, hits give low values 0.989 | locus YDR502C, strain sam2, hits give low values 1.01 | locus YEL003W, strain gim4, hits give low values 1.03 | locus YEL037C, strain rad23, hits give low values 1.01 | locus YEL061C, strain CIN8 (second series), hits give low values 1 | locus YER015W, strain faa2, hits give low values 1.02 | locus YER016W, strain bim1, hits give low values 1 | locus YER110C, hits give low values 1.03 | locus YER111C, strain swi4, hits give low values 1.01 | locus YER155C, strain BEM2 (second series), hits give low values 0.99 | locus YER155C, strain BEM2, hits give low values 1.02 | locus YER167W, strain BCK2, hits give low values 0.997 | locus YFR010W, strain ubp6, hits give low values 1.05 | locus YGL078C, strain dbp3, hits give low values 1 | locus YGL086W, strain mad1, hits give low values 0.959 | locus YGL167C, strain pmr1, hits give low values 0.993 | locus YGL173C, strain kem1, hits give low values 1.03 | locus YGL227W, strain vid30, hits give low values 1.01 | locus YGL240W, strain doc1, hits give low values 1.01 | locus YGL248W, strain PDE1, hits give low values 1.04 | locus YGL253W, strain hxk2, hits give low values 1.02 | locus YGR078C, strain PAC10, hits give low values 0.987 | locus YGR135W, strain pre9, hits give low values 1.02 | locus YGR252W, strain gcn5, hits give low values 1.1 | locus YHR013C, strain ard1, hits give low values 1.01 | locus YHR027C, strain rpn1, hits give low values 1 | locus YHR030C, strain SLT2, hits give low values 1.01 | locus YHR079C, strain IRE1 (second series), hits give low values 0.995 | locus YHR079C, strain IRE1, hits give low values 1.01 | locus YHR094C, strain hxt1, hits give low values 0.998 | locus YHR129C, strain ARP1, hits give low values 1 | locus YHR142W, strain chs7, hits give low values 0.963 | locus YHR200W, strain rpn10, hits give low values 0.995 | locus YIL066C, strain RNR3, hits give low values 0.997 | locus YIL073C, strain SPO22, hits give low values 0.995 | locus YIL125W, strain kgd1, hits give low values 0.998 | locus YIR030C, strain dcg1, hits give low values 0.988 | locus YJL092W, strain hpr5, hits give low values 1.01 | locus YJL095W, strain BCK1 (second series), hits give low values 1.01 | locus YJL095W, strain BCK1, hits give low values 0.969 and 1.04 | locus YJL115W, strain asf1, hits give low values 1.01 | locus YJL129C, strain trk1, hits give low values 0.881 | locus YJL134W, strain LCB3, hits give low values 0.998 | locus YJL154C, strain vps35, hits give low values 1 | locus YJL164C, strain tpk1, hits give low values 1.02 | locus YJL166W, strain qcr8, hits give low values 0.993 | locus YJL168C, strain set2, hits give low values 0.985 | locus YJL187C, strain SWE1 (second series), hits give low values 1.07 | locus YJR043C, strain POL32, hits give low values 1.04 | locus YJR066W, strain TOR1, hits give low values 0.98 | locus YJR075W, strain HOC1, hits give low values 0.999 | locus YKL009W, strain mrt4, hits give low values 0.992 | locus YKL068W, hits give low values 0.972 | locus YKL085W, strain MDH1 (second series), hits give low values 0.967 | locus YKL085W, strain MDH1, hits give low values 0.967 | locus YKL160W, strain elf1, hits give low values 1 | locus YKR001C, strain vps1, hits give low values 1.01 | locus YKR026C, strain gcn3, hits give low values 0.991 | locus YKR091W, strain srl3, hits give low values 0.981 | locus YLL001W, strain dnm1, hits give low values 0.995 | locus YLL026W, hits give low values 1 | locus YLL041C, strain sdh2, hits give low values 0.994 | locus YLR027C, strain aat2, hits give low values 1.01 | locus YLR039C, strain RIC1, hits give low values 0.968 | locus YLR058C, strain SHM2, hits give low values 1.05 | locus YLR102C, strain apc9, hits give low values 1.01 | locus YLR113W, strain HOG1, hits give low values 1 | locus YLR221C, strain rsa3, hits give low values 1.01 | locus YLR258W, strain gsy2, hits give low values 1.01 | locus YLR262C, strain YPT6 (second series), hits give low values 0.961 | locus YLR262C, strain YPT6, hits give low values 0.929 | locus YLR268W, strain sec22, hits give low values 0.997 | locus YLR320W, strain mms22, hits give low values 0.959 | locus YLR342W, strain FKS1 (second series), hits give low values 1 | locus YLR342W, strain FKS1, hits give low values 0.988 | locus YLR357W, strain rsc2, hits give low values 1.07 | locus YLR370C, strain arc18, hits give low values 1.04 | locus YLR371W, strain rom2, hits give low values 0.959 | locus YLR384C, strain iki3, hits give low values 0.997 | locus YLR418C, strain cdc73, hits give low values 0.904 | locus YML016C, strain PPZ1, hits give low values 1.02 | locus YML032C, strain rad52, hits give low values 1.01 | locus YML120C, strain ndi1, hits give low values 0.965 | locus YML124C, strain tub3, hits give low values 0.99 | locus YMR058W, strain fet3, hits give low values 1.03 | locus YMR078C, strain ctf18, hits give low values 0.991 | locus YMR125W, strain sto1, hits give low values 1 | locus YMR129W, hits give low values 1 | locus YMR205C, strain PFK2, hits give low values 0.924 | locus YMR223W, strain ubp8, hits give low values 1 | locus YMR231W, strain pep5, hits give low values 1.02 | locus YMR307W, strain GAS1, hits give low values 0.976 | locus YNL067W, strain RPL9B, hits give low values 1.01 | locus YNL153C, strain GIM3, hits give low values 1.03 | locus YNL183C, strain NPR1, hits give low values 0.974 | locus YNL209W, strain ssb2, hits give low values 1.01 | locus YNL233W, strain BNI4, hits give low values 1.01 | locus YNL248C, strain rpa49, hits give low values 1.04 | locus YNL250W, strain rad50, hits give low values 1.03 | locus YNL271C, strain bni1, hits give low values 0.996 | locus YNL298W, strain CLA4, hits give low values 1 | locus YNL307C, strain MCK1, hits give low values 0.943 | locus YNL322C, strain KRE1 (second series), hits give low values 1.01 | locus YNL322C, strain KRE1, hits give low values 1 | locus YNR049C, strain mso1, hits give low values 0.984 | locus YNR052C, strain pop2, hits give low values 1.01 | locus YOL012C, strain htz1 0.724 | locus YOL147C, strain pex11, hits give low values 1 | locus YOR001W, strain rrp6, hits give low values 1.04 | locus YOR061W, strain CKA2, hits give low values 1.03 | locus YOR069W, strain VPS5, hits give low values 1.01 | locus YOR070C, strain gyp1, hits give low values 1.01 | locus YOR080W, strain dia2, hits give low values 1.02 | locus YOR083W, strain WHI5, hits give low values 1.02 | locus YOR106W, strain vam3, hits give low values 1.01 | locus YOR136W, strain idh2, hits give low values 1.02 | locus YOR144C, strain elg1, hits give low values 0.993 | locus YOR231W, strain MKK1, hits give low values 1.04 | locus YOR265W, strain rbl2, hits give low values 1.02 | locus YOR270C, strain vph1, hits give low values 0.851 | locus YOR290C, strain snf2, hits give low values 0.977 | locus YOR316C, strain cot1, hits give low values 1 | locus YPL051W, strain arl3, hits give low values 0.994 | locus YPL078C, strain atp4, hits give low values 0.941 | locus YPL106C, strain sse1, hits give low values 1.07 | locus YPL240C, strain hsp82, hits give low values 0.999 | locus YPL256C, strain CLN2, hits give low values 1.02 | locus YPR119W, strain clb2, hits give low values 0.988 | locus YPR141C, strain kar3, hits give low values 0.971 | locus YPR163C, strain tif3, hits give low values 0.991 | locus YPR167C, strain met16, hits give low values 0.994 | strain wtn01, hits give low values 0.985
active: locus YDR392W, strain spt3, hits give low values 0.528 | locus YNL071W, strain lat1, hits give low values 0.836 | locus YOR184W, strain ser1, hits give low values 0.852
